Compound activity deposited in PubChem BioAssay by National Center for Advancing Translational Sciences (NCATS).
Sampled rows, rich in hits. Any-hit rate of the full collection: about 19%.
DT40 TDP1 no CPT: qHTS for Inhibitors of human tyrosyl-DNA phosphodiesterase 1 (TDP1): qHTS in cells in absence of CPT; actives 15% (n = 420,000); Potency, µM (top dose mostly 46.2 µM), inactives show at the highest dose activity change, negative = growth inhibition, most hits filed as inhibitors; DT40 Tdp1-/- hTDP1 cells, no CPT, ATP luminescence, 48 h; also: potency is read from the fitted curve at half-maximal effect; % is scaled to controls: 0 for no effect and ±100 for the full control effect; nearly all actives have a fitted effect of over 55% in size
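A cellular qHTS used chicken DT40 cells lacking endogenous Tdp1 but carrying stably transfected human TDP1. Compounds were applied without camptothecin, and cell growth kinetics were judged by ATP-dependent luminescence after ≥48 hr.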
HepG2 viability: counter-screen for TGF-b inhibitors: cytotoxicity in HepG2 cells | HepG2 CAGA-GFP viability, ATP luminescence, 18 h | Potency, µM (top dose mostly 46.1 µM), inactives show at the top dose activity change, negative = cytotoxicity, hits mostly cytotoxic | AID 588856 | actives 0.76% (n = 410,000); also: potency is read from the fitted curve at half-maximal effect
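CellTiter-Glo luminescence gave cytotoxicity after 18 hours at 37 degrees C. The cells were HepG2 CAGA-GFP in 1% FBS DMEM, stimulated with 500 pg/mL TGF-beta after compound addition. %Activity was normalised to no-cell wells (complete cell-killing) and DMSO (no toxicity), and curves were fitted and classified.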
TGFb inhibitor: inhibitors of TGF-b signaling. HepG2 CAGA-GFP TGF-b/SMAD3 reporter, GFP fluorescence, 18 h; TGF-beta stimulated, 500 pg/mL final. Potency, µM (highest dose often 46.1 µM), for inactives: at the highest dose activity, negative = inhibition, most hits filed as inhibitors. actives 1.2% (n = 410,000). AID 588855; also: potency is read from the fitted curve at half-maximal effect; % is scaled to controls: 0 for no effect and ±100 for the full control effect; nearly all actives have a fitted effect of over 65% in size
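Inhibition of TGF-beta-driven CAGA-GFP reporter expression in HEPG2 cells is measured by cellular GFP fluorescence after 18 h stimulation with 500 pg/mL recombinant TGF-beta in 1% FBS medium at 37 degrees C.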
IL1B secr inh: blocks inflammasome-driven IL-1 beta release. THP-1 LPS/ATP IL-1B secretion, AlphaLISA, 16 h; active compounds read low. AID 743279. activity change, % at 57.5 µM. actives 4.7% (n = 360,000); in the data active = activity change below about -50%; inconclusive = mostly about -30% to -49%; also: % is scaled to controls: 0 for no effect and ±100 for the full control effect
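Secreted IL-1B measured by AlphaLISA bead assay after 16 h compound exposure of THP-1 cells; compounds (final up to 57.5 uM) added 1 h before LPS (250 ng/mL) and ATP (1.25 mM) stimulation; lower signal means less secretion.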
TDP1 cell CPT: growth inhibition of DT40 Tdp1-/-;hTDP1 cells with camptothecin (screen for TDP1 inhibitors). chicken DT40 Tdp1-/-;hTDP1 cells + 20 nM CPT, ATP luminescence, 48 h. Potency, µM (top dose mostly 46.2 µM), for inactives: at the highest dose activity change, negative = growth inhibition, actives largely listed as inhibitors. actives 12% (n = 420,000); also: potency is read from the fitted curve at half-maximal effect; % is scaled to controls: 0 for no effect and ±100 for the full control effect; nearly all actives have a fitted effect of over 55% in size
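Cell growth measured by CellTiter-Glo luminescence after a minimum 48 h, 37 C compound exposure with 20 nM CPT in Tdp1-knockout DT40 cells stably expressing hTDP1, seeded 400/well; qHTS titration format.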
TDP1 block: TDP1 (human) enzyme inhibition. recombinant TDP1, AlphaScreen DNA substrate cleavage. AID 485290. actives 0.28% (n = 350,000). Potency, µM (series often up to 130 µM), inactives show top-dose activity change, negative = inhibition, usual class: inhibitors; also: potency is read from the fitted curve at half-maximal effect; % is scaled to controls: 0 for no effect and ±100 for the full control effect; nearly all actives have a fitted effect of over 40% in size
Target sequence (Q9NUW8 whole entry, looked up): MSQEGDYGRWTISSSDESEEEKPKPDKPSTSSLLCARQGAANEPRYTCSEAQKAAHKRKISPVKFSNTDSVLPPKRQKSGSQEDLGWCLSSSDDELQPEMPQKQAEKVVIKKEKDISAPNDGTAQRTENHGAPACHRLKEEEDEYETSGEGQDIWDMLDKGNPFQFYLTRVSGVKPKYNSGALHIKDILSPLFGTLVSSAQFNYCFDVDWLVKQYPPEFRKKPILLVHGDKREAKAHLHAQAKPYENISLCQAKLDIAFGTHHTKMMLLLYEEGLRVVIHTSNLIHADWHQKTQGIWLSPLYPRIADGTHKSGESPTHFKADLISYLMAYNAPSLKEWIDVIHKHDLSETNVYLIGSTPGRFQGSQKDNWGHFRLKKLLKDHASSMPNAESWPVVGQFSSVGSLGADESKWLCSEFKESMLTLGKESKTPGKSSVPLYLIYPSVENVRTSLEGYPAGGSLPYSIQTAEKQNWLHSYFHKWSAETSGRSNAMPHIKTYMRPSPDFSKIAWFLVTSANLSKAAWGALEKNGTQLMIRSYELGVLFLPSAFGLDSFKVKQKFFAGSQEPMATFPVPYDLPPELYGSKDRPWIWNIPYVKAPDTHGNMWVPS
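Here, a 5' biotin and 3' phosphotyrosine-FITC DNA oligonucleotide reports Tdp1 activity: intact substrate bridges AlphaScreen beads, while cleavage leaves a 3' phosphate and drops signal. All incubations at room temperature.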
Active calls of the source: *; ? = inconclusive; . = not tested or not shown; [ ] = another dose, or the depositor's remark. Unless noted, calls follow the shape of the dose curve; as a rule, active = well fitted curve in the direction sought with a large enough effect; inconclusive = small, poorly fitted or top-dose-only effect, or another doubt; inactive = no such curve, though single readings can be large; an effect the other way counts as inactive or inconclusive.

SMILES | DT40 TDP1 no CPT | HepG2 viability | TGFb inhibitor | IL1B secr inh | TDP1 cell CPT | TDP1 block
COc1cc(OC)c(OC)cc1/C=N/NC(=O)c1cc(-c2cccn2C)n[nH]1 | 2% | -69% | 0% | 5 | -3% | 8%
Cc1cccc(N/C(N)=N/c2nc(CSc3ccc(Cl)cc3)cc(=O)[nH]2)c1 | 9.2µM* | -46% | -10% | 13 | 8.2µM* | 6%
NCC(=O)c1c[nH]c2ccccc12 | -8% | 0% | -1% | . | ? | .
COc1ccc2oc(C(=O)N3CCN(S(=O)(=O)c4cccc([N+](=O)[O-])c4)CC3)c(C)c2c1 | 15µM* | 4% | 1% | -3 | 16µM* | 3%
COc1ccc(N(C)S(=O)(=O)c2cccc(C(=O)Nc3nnc(C4CC4)s3)c2)cc1 | -18% | 4% | 20% | 51 | -1% | 7%
CCN1C(=O)[C@H]2[C@H]3[C@H](O)[C@H](O)C/C(=N/OCC(C)C)[C@H]3CC[C@@H]2C1=O | . | . | . | . | . | 6%[21 µM]
CC1CCN(CC2CCN(C(=O)NCc3ccccc3)CC2)CC1 | 10% | -1% | -1% | . | 7% | -9%
Cc1ccc(-c2c[n+](CC(=O)Nc3nc(-c4ccccc4)cs3)c3n2CCC3)cc1 | 18µM* | -11% | 5% | -28 | 15µM* | 4%
O=C(NCc1cccnc1)C(=O)NCC(c1cccnc1)N1CCN(c2ccc(F)cc2)CC1 (stereo not given) | 18µM* | -5% | -5% | . | 21µM* | 5%
O=[N+]([O-])c1cccc(-c2cn3nc(-c4ccccc4)c(-c4ccccc4)nc3n2)c1 | ? | 4% | 2% | 0 | ? | -6%
CC1(C)CC(=O)C(C(c2ccc(Br)cc2)C2C(=O)CC(C)(C)CC2=O)C(=O)C1 | 9% | -2% | 35% | 24 | 25% | .
CCCC(=O)N(CCN(C(=O)CCC)c1ccccc1)c1ccccc1 | 21µM* | -18% | -15% | -21 | 12µM* | 0%
O=C(CSc1nnc(-c2ccc(Cl)cc2)n1Cc1ccco1)NCc1ccc2c(c1)OCO2 | 26µM* | -28% | ? | -23 | ? | 6%
COc1ccc(CNC(=S)Nc2cc(C)cc(C)c2)cc1 | ? | -50% | -9% | -25 | ? | 5%
CCCN(Cc1nnc(-c2cccs2)o1)C(=O)CN1C(=O)NC2(CCCCC2)C1=O | -23% | -2% | -1% | -13 | 3% | -9%
Cc1cccc(N2CCN(C(=O)c3ccc(N4CCCC4=O)cc3)CC2)c1C | 23µM* | -2% | 5% | -25 | 12µM* | 5%
O=C(Cc1ccc(Br)cc1)Nc1ccc(S(=O)(=O)N2CCCC2)cc1 | . | . | . | . | . | 1%
O=C(CC1CCCCC1)Nc1ccccc1-c1ccccc1 | 21µM* | -23% | -7% | -4 | ? | 3%
O=C(N/N=C1\CCc2ccccc21)c1ccncc1 | -30% | -9% | 1% | -5 | 3% | 5%
O=C(COC(=O)/C=C/c1ccco1)NCCc1ccccc1 | 3% | 7% | -24% | -7 | -3% | 28µM*
Cn1cnc2c(=O)oc3ccc(S(=O)(=O)N4CCN(c5ccccc5F)CC4)cc3c21 | -23% | -7% | -29% | . | -9% | -6%
CCCCCCCCCCCCCCCCCC(=O)OCC(O)CO (stereo not given) | -12% | . | . | . | -25% | 6%
CCOc1ccc(CCNC(c2cccc(Cl)c2)c2nnc(-c3ccccc3)o2)cc1OCC (stereo not given) | 26µM* | -28% | ? | . | 16µM* | 5%
CCOc1ccc(S(=O)(=O)NCCC(=O)N2CCN(c3ccc(OC)cc3)CC2)cc1 | 21µM* | -2% | -4% | -4 | ? | 4%
COc1ccccc1C(=O)N1CCN(c2nc3cc(C)cc(C)c3cc2C#N)CC1 | 21µM* | -4% | -2% | -9 | 23µM* | .
SMILES | DT40 TDP1 no CPT | HepG2 viability | TGFb inhibitor | IL1B secr inh | TDP1 cell CPT | TDP1 block
Cc1nc2c(c(=O)[nH]1)CSCC2 | . | . | . | . | . | 1%
CC(O)(c1ccccc1)c1nc(-c2ccc(S(C)(=O)=O)cc2)cs1 (stereo not given) | ? | -25% | -7% | 10 | -21% | .
Cc1cc(C)cc(NC(=O)C2CCCN(c3cnccn3)C2)c1 (stereo not given) | ? | 0% | 0% | . | ? | 0%
Cn1cncc1C#Cc1c(C=O)[nH]c2ccccc12 | 10µM* | -26% | -19% | 16 | 5.8µM* | -3%
COC(=O)c1ccc(CN2CCC3(CCC(CNC(=O)c4ccco4)O3)CC2)cc1 (stereo not given) | -15% | . | . | . | -27% | .
COc1ccc(C)cc1NC(=O)Cn1nc(N2CCN(c3ccccc3OC)CC2)ccc1=O | ? | -28% | -13% | . | ? | 5%
Nc1c(S(=O)(=O)c2ccccc2)c2nc3ccccc3nc2n1/N=C/c1cccc(O)c1 | 23µM* | -68% | ? | -72* | 15µM* | -10%
COc1ccc(C2CC(c3ccccc3)=NN2C(=O)c2ccc(F)cc2)cc1 (stereo not given) | 29µM* | -23% | ? | -64* | ? | .
CCOc1ccc2nc(N(CCCN(C)C)C(=O)c3ccc(S(=O)(=O)N4CCc5ccccc5C4)cc3)sc2c1 | ? | -40% | -21% | -14 | ? | 4%
c1ccc(-c2cccc(N3CCC4(CCNCC4)CC3)c2)cc1 | 8.2µM* | . | . | . | 9.2µM* | .
Cc1cc(C)c(NC(=O)Cn2c(=O)nc(-c3ccccc3)c3cc(Cl)ccc32)c(C)c1 | ? | 0% | -4% | . | 5% | 6%
COC1=C(C)C(=O)C2=C(C1=O)C1C3CC4=C(C(=O)C(OC)=C(C)C4=O)C(CNC(=O)C(C)=O)N3C(C#N)C(C2)N1C (stereo not given) | 0.026µM* | 7.1µM* | 0.14µM* | -99* | 0.041µM* | .
CCCCOc1ccc(-c2nn(-c3ccccc3)cc2C2NC(=O)NC(C)=C2C(=O)OCC)cc1 (stereo not given) | ? | -45% | ? | . | ? | .
CC(C)NC(=O)C1(C)Cc2c(-c3cccc(C(F)(F)F)c3)ccnc2O1 (stereo not given) | 12µM* | -43% | -28% | 27 | 18µM* | .
Cc1ccccc1-c1nc(S(=O)(=O)c2ccccc2)c(NCCN2CCOCC2)o1 | ? | -38% | -6% | -25 | ? | .
CN1CCN(C(=O)C(=O)Nc2c3c(nn2-c2cccc(Cl)c2)CSC3)CC1 | -5% | -2% | 16% | . | 0% | 5%
CCOc1ccc(N(CCC#N)S(=O)(=O)c2ccc(OC)cc2)cc1 | ? | -11% | -16% | 22 | ? | 1%
